Screening results: PubChem, The Scripps Research Institute Molecular Screening Center
Only some compounds are listed: those with a hit (about 2.3% of all), similar ones and a draw of the others.
PP5 primary = PP5 (human) phosphatase inhibition; inhibition, % at 6.7 µM; 320,000 tested, 0.18% active; purified PP5c, OMFP substrate fluorescence; P53041;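 active means inhibition above the campaign's mean inhibition across all tested compounds plus 3 SD, cut at about 9.5% in these data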
PP1 counter = blocks human PP1-alpha phosphatase, a PP5 counter-screen; P62136; purified PP1alpha, OMFP fluorescence; inhibition, % at 6.7 µM; 320,000 tested, 0.9% active;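 active means inhibition above the mean inhibition of all tested compounds plus 3 SD, computed separately for each screening campaign, cut at about 15% in these data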
Target sequence (P62136 whole entry, looked up): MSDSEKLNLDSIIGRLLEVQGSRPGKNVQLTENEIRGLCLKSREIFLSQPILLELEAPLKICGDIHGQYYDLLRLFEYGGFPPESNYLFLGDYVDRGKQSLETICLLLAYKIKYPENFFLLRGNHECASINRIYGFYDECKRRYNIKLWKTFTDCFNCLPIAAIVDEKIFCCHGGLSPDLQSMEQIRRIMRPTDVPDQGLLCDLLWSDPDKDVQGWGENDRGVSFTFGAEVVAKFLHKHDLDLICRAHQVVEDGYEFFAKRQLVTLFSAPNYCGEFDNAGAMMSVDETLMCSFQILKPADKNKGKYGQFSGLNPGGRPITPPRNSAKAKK
MsrA inh = inhibitors of bovine MsrA; purified bovine MsrA, absorbance read-out; inhibition, % at 15.5 µM; 360,000 tested, 0.75% active; AID 651718; in the data active means inhibition above about 4.5%
MsrA act = activators of bovine methionine sulfoxide reductase A; 360,000 tested, 0.3% active; purified bovine MsrA, absorbance read-out; activation, % at 10.6 µM; in the data active means activation above about 7.5%
ZTA counter = ZTA (EBV) inhibition in EBNA-1 counter-screen | ZTA-DNA binding, fluorescence polarization | inhibition, % at 11 µM | 320,000 tested, 0.15% active | AID 2234; in the data active means inhibition above about 33%
Target sequence (P03206 whole entry, looked up): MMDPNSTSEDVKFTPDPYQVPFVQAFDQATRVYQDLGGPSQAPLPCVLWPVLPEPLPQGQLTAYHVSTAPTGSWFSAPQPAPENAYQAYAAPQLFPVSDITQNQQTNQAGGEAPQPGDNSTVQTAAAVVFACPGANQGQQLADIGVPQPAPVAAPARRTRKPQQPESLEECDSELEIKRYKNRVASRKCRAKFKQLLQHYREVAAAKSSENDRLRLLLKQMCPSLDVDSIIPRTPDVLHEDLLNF
EBNA-1 inhibitor = blocks EBNA-1 binding to DNA; EBNA-1 DNA binding, fluorescence polarization; inhibition, % at 14.8 µM; 300,000 tested, 0.34% active; AID 1950; in the data active means inhibition above about 28%
Zta DNA confirm = EBV ZTA DNA binding inhibition, confirmation; shares compounds with ZTA counter; Zta-ZRE DNA binding, fluorescence polarization; inhibition, % at 11.1 µM; 320 tested, 30% active;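 active means mean inhibition across triplicate runs above the hit threshold derived for the original primary screen, cut at about 33% in these data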
EBNA1 counter = blocks EBNA-1 DNA binding in ZTA counter-screen. 320 tested, under 10 active. fluorescence polarization. AID 2362. inhibition, % at 14.8 µM. shares compounds with ZTA counter; call rule not given here
Large screens that a line does not name were inactive (follow-up assays come after a bar, where shown); ! = repeats disagree.

CC(C)OC(=O)c1cc(NC(=S)Nc2ccc([N+](=O)[O-])cc2)cc(C(=O)OC(C)C)c1	ZTA counter 52 | Zta DNA confirm inactive | EBNA1 counter inactive
CC1(C)OC(=O)C(=NNc2ccccc2)C(=O)O1	none
CCOC(=O)C(C)Sc1ncc(-c2ccccc2)cn1 (stereo unspecified)	ZTA counter 79 | Zta DNA confirm inactive | EBNA1 counter inactive
Cn1c(SCC(=O)N2CCN(c3ccccc3)CC2)nnc1-c1ccncc1	ZTA counter 38 | Zta DNA confirm inactive | EBNA1 counter inactive
O=C(Nc1cccc(C(=O)N2CCCCCC2)c1)c1ccco1	ZTA counter 40 | Zta DNA confirm inactive | EBNA1 counter inactive
CCCCC1(C)NC(=O)N(CC(=O)Nc2ccc(S(=O)(=O)N3CCOCC3)cc2)C1=O (stereo unspecified)	ZTA counter 47 | Zta DNA confirm inactive | EBNA1 counter inactive
COc1ccc(S(=O)(=O)NC(C)c2ccc3c(c2)OCCO3)cc1 (stereo unspecified)	none (no result: PP5 primary, PP1 counter, ZTA counter, EBNA-1 inhibitor)
O=C(O)C/C(=C\c1cccc(NC(=O)c2ccccc2Cl)c1)c1nc2ccccc2s1	none
CCc1ccc(Nc2nc(C)cc(C)n2)cc1	none
CC(=O)Nc1ccc2[nH]c(C)cc(=O)c2c1	ZTA counter 87 | Zta DNA confirm inactive | EBNA1 counter inactive
CCc1nn(CC(=O)N2CCN(C)CC2)c(=O)c2cccn12	ZTA counter 36 | Zta DNA confirm inactive | EBNA1 counter inactive
COc1cc(/C=C/c2[nH]c(=O)[nH]c(=O)c2[N+](=O)[O-])cc([N+](=O)[O-])c1O	ZTA counter 36 | Zta DNA confirm 55 | EBNA1 counter inactive
COc1cccc(NC(=O)CSc2nc(O)c(C)c(=O)n2-c2ccc(C)cc2)c1	none
CCOC(=O)C[C@H]1c2ccc(C(F)(F)F)cc2S(=O)(=O)N1C(C)(C)C	none
COC(=O)CSc1nnc([C@H](Cc2ccccc2)NC(=O)OC(C)(C)C)o1	ZTA counter 90 | Zta DNA confirm inactive | EBNA1 counter inactive
Clc1cccc(Cl)c1/C=N/Nc1c(Cl)cncc1Cl	none
CCOc1ccc(C(=O)NN2C(=S)NC(C)(C)C=C2C)cc1	none
COc1cc(OC)c(CN2CCCN(C)CC2)cc1Br	none
CCOC(=O)C1(C)NC(c2cccc(C)c2)C2C(=O)N(c3ccccc3)C(=O)C21 (stereo unspecified)	ZTA counter active | Zta DNA confirm inactive | EBNA1 counter inactive
O=c1[nH]c(/C=C/c2ccc(Cl)cc2Cl)c([N+](=O)[O-])c(=O)[nH]1	ZTA counter 55 | Zta DNA confirm 53 | EBNA1 counter inactive
O=C(CSc1ccccc1)NCc1ccccc1	none
C#CCOCCOCCOCCNc1nc(N2CCN(C(=O)[C@H]([C@@H](C)CC)n3cc(CCC(=O)O)nn3)CC2)nc(N2CCN(C(=O)[C@H](C)n3cc(CCCN=C(N)N)nn3)CC2)n1	none
CCOc1ccc(NC(=O)CSc2nccn(-c3ccc4c(c3)OCCO4)c2=O)cc1	ZTA counter 47 | Zta DNA confirm inactive | EBNA1 counter inactive
CCNc1c([N+](=O)[O-])c(=O)oc2ccccc12	ZTA counter 35 | Zta DNA confirm inactive | EBNA1 counter inactive
CN(C)c1nc(N(C)C)n(Cc2c(Cl)cccc2Cl)n1	none
C[C@H](CO)N1C[C@H](C)[C@@H](CN(C)C(=O)NC2CCCCC2)OCc2cn(nn2)CCCC1=O	none (no result: PP5 primary, PP1 counter, MsrA act, ZTA counter, EBNA-1 inhibitor)
CCc1nnc(NS(=O)(=O)c2ccc(NC(=S)NC(=O)/C=C/c3ccccc3)cc2)s1	ZTA counter 37 | Zta DNA confirm inactive | EBNA1 counter inactive
O=C1c2ccccc2-c2onc3ccc(NCCCn4ccnc4)c1c23	ZTA counter 49 (no result: MsrA inh, MsrA act) | Zta DNA confirm inactive | EBNA1 counter inactive
COc1ccc(C(=O)c2sc3nc(-c4ccc(OC)cc4)ccc3c2N)cc1	none
CCOC(=O)NN1C(=O)c2ccccc2NC1c1ccc(N(C)C)cc1 (stereo unspecified)	ZTA counter 33 | Zta DNA confirm inactive | EBNA1 counter inactive
C[C@@H]1CN([C@H](C)CO)C(=O)CCCn2cc(nn2)CO[C@H]1CN(C)C(=O)Nc1cccc(Oc2ccccn2)c1	none (no result: PP5 primary, PP1 counter, ZTA counter, EBNA-1 inhibitor)
Cn1c(SCC(=O)Nc2ccc3c(c2)OCO3)nnc1C(F)(F)F	none (no result: PP5 primary, PP1 counter, ZTA counter, EBNA-1 inhibitor)
CC(=O)Nc1cccc(NC(=O)COc2ccccc2C)c1	ZTA counter 94 | Zta DNA confirm inactive | EBNA1 counter inactive
COc1ccc(N2CCN(S(=O)(=O)c3ccc(OC)cc3)CC2)cc1	ZTA counter 99 | Zta DNA confirm inactive | EBNA1 counter inactive
COc1cccc2c1C(=O)c1c(O)c3c(c(O)c1C2=O)C[C@@](O)(C(=O)CO)C[C@@H]3O[C@H]1C[C@H](N)[C@@H](O)[C@H](C)O1	ZTA counter 72 (no result: MsrA inh) | Zta DNA confirm 106 | EBNA1 counter inactive
Cc1ccccc1CC(=O)N1CCOCC1	none
COC/C=C/C1=CC2=CC(=O)C(C)(OC(=O)c3cnc4ccccc4n3)C(=O)C2=CO1 (stereo unspecified)	ZTA counter 40 (no result: MsrA inh, MsrA act) | Zta DNA confirm inactive | EBNA1 counter inactive
Cc1cccc(NC(=O)CCNS(=O)(=O)c2ccc3[nH]c(=O)oc3c2)c1	ZTA counter 198 | Zta DNA confirm inactive | EBNA1 counter inactive
CCc1nnc(NC(=O)[C@@H](NC(=O)c2cc(OC)cc(OC)c2)C(C)C)s1	ZTA counter 117 | Zta DNA confirm inactive | EBNA1 counter inactive
COc1ccc(NC(=O)CSc2nc3sc4c(c3c(=O)n2-c2ccc(OC)cc2)CCN(C)C4)cc1	ZTA counter 34 | Zta DNA confirm inactive | EBNA1 counter inactive
COCCCC1CCN(C(=O)C2CCC(=O)N(Cc3cccc(F)c3)C2)CC1 (stereo unspecified)	none
COc1ccccc1NC(=O)NC1(C(=O)N2CCC(C)CC2)CCCCC1	none
O=S(=O)(c1ccc(Cl)c(NC(=S)Nc2ccccc2N2CCOCC2)c1)N1CCOCC1	none
COCCCNC(=O)c1cccs1	none
COc1cc(CNCCc2c[nH]c3ccccc23)ccc1OCc1ccc(F)cc1	ZTA counter 35 | Zta DNA confirm inactive | EBNA1 counter inactive
COc1ccc(C(=O)Nc2ccc(NC(=O)C3CC3)nc2)cc1	none
COc1ccc(Cn2c(N)c(S(=O)(=O)c3cccs3)c3nc4ccccc4nc32)cc1	ZTA counter 35 | Zta DNA confirm inactive | EBNA1 counter inactive
